# Compounds without any hit were thinned out: in the full panel of roughly 83,000, 20% have a hit.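 Compound tested at a single concentration for 48 hours in 96-well plates; a percent growth value below 10 was scored as active.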 A number with no mark means an inactive call. Active and inactive are the calls of the source.
# Key:
# Assay in all cases: NCI-60 one-dose screen, 48 h (100 = growth as untreated, 0 = no growth, -100 = all killed)
# Conditions in all cases: 10 µM unless noted
# SK-MEL-2 melanoma = system: SK-MEL-2 melanoma
# EKVX NSCLC = system: EKVX NSCLC
# SN12C renal = system: SN12C renal
# UO-31 renal = system: UO-31 renal
# TK-10 renal = system: TK-10 renal
# ACHN renal = system: ACHN renal
# CAKI-1 renal = system: CAKI-1 renal
# A498 renal = system: A498 renal
# CCRF-CEM leukemia = system: CCRF-CEM leukemia
# MOLT-4 leukemia = system: MOLT-4 leukemia
# RPMI-8226 leukemia = system: RPMI-8226 leukemia
# OVCAR-8 ovarian = system: OVCAR-8 ovarian
# OVCAR-5 ovarian = system: OVCAR-5 ovarian
# OVCAR-4 ovarian = system: OVCAR-4 ovarian
# SK-OV-3 ovarian = system: SK-OV-3 ovarian
# IGROV1 ovarian = system: IGROV1 ovarian
# OVCAR-3 ovarian = system: OVCAR-3 ovarian
# HS 578T breast = system: HS 578T breast
# NCI/ADR-RES ovarian = system: NCI/ADR-RES ovarian
Structure (SMILES),growth (SK-MEL-2 melanoma),growth (EKVX NSCLC),growth (SN12C renal),growth (UO-31 renal),growth (TK-10 renal),growth (ACHN renal),growth (CAKI-1 renal),growth (A498 renal),growth (CCRF-CEM leukemia),growth (MOLT-4 leukemia),growth (RPMI-8226 leukemia),growth (OVCAR-8 ovarian),growth (OVCAR-5 ovarian),growth (OVCAR-4 ovarian),growth (SK-OV-3 ovarian),growth (IGROV1 ovarian),growth (OVCAR-3 ovarian),growth (HS 578T breast),growth (NCI/ADR-RES ovarian)
COc1ccc(C2CC(c3cccc(OC)c3)=NN2C(=O)c2cc(OC)c(OC)c(OC)c2)cc1 (stereo not drawn),35.9%,46.5%,39.6%,27.4%,36.8%,46.9%,23.6%,-0.548% (active),8.7% (active),9.31% (active),15%,43.9%,44.5%,56.6%,33.7%,27.9%,-55.7% (active),-13.5% (active),-30.4% (active)
CCc1ccccc1-n1c(-c2ccc(Cl)cc2)cc(-c2ccc(Cl)cc2)c(C#N)c1=O,103%,87.5%,92.3%,75.3%,94.5%,98.8%,90.2%,94.9%,34.4%,31.8%,49.3%,88.9%,92.2%,85.9%,96.5%,96.1%,87.7%,88.4%,81.7%
N#Cc1c(N)nc2c(C#N)c(NC(=O)c3ccccc3)nn2c1-c1ccccc1,101%,71.9%,91.7%,61.3%,135%,89.6%,91%,59.1%,57.2%,74.9%,44.1%,77%,105%,88.8%,96.8%,59.1%,89.5%,94.7%,85.5%
O=C(/C=C/c1c(Cl)nc2sccn12)c1nccs1,80.3%,97.5%,89%,81.8%,118%,89.1%,78.8%,72.2%,93.4%,89.3%,83.7%,93.9%,73.2%,109%,89.8%,101%,90.9%,65.5%,99.3%
Cc1cc(/C=C\c2ccc3ccccc3[n+]2C)c(O)c2ncccc12,35.9%,18.7%,3.73% (active),16.8%,23.2%,6.11% (active),-0.345% (active),30.5%,25.6%,0.695% (active),14%,6.2% (active),23.9%,7.86% (active),20.9%,-1.34% (active),25.8%,32.9%,32.4%
COc1ccc(-c2nc(SCC(=O)Nc3nc(-c4ccccc4)cs3)[nH]c(=O)c2C#N)cc1,90.5%,101%,108%,59%,117%,104%,82.8%,80.4%,97.2%,89.9%,93%,101%,84.6%,109%,81.6%,88.3%,107%,78%,95.5%
CCc1ccccc1NC(=O)/C(C#N)=C/c1ccc(OC)cc1,104%,92.7%,94%,80.5%,115%,97.4%,103%,100%,84.7%,87.3%,91%,89.5%,100%,94.3%,105%,115%,92.6%,92.6%,97.8%
Cc1nn(-c2ccccc2)c(Cl)c1/C=C(/NC(=O)c1ccccc1)c1nc2ccccc2[nH]1,111%,94.4%,91.2%,80.2%,106%,92.4%,84.1%,88.2%,86.5%,79.9%,91.6%,102%,101%,106%,95.4%,96.8%,120%,115%,101%
Cc1nc2ccccc2n1CC1NC(=O)NC1=O (stereo not drawn),104%,97.9%,97.7%,94.7%,102%,102%,96%,88.8%,107%,96%,106%,96.4%,99.3%,102%,95.9%,104%,105%,102%,107%
Cc1ccc(C(=NN=C(N)N)c2ccc(C)cc2)cc1,-4.66% (active),52.4%,22.6%,21%,12.9%,23.8%,27.1%,17.1%,14.7%,5.74% (active),1.96% (active),6.75% (active),30.8%,31.2%,-10.8% (active),5.38% (active),-34.8% (active),32.4%,6.63% (active)
COc1cc(/C=C2\C(=O)ON=C2C)cc(OC)c1OC,113%,97.8%,98.3%,80.3%,104%,96.9%,91.5%,65%,92.8%,102%,95.9%,99.7%,99.3%,104%,98.9%,101%,101%,92%,100%
c1coc(-c2c3ccc(=[N+]4CCCCC4)cc-3oc3cc(N4CCCCC4)ccc23)c1,-80.4% (active),-66.5% (active),-75.4% (active),-84.6% (active),-93.3% (active),-95.9% (active),-82.9% (active),-66.3% (active),-50.1% (active),-43% (active),-42.7% (active),-61% (active),-91.8% (active),-41.9% (active),-95.2% (active),-67.5% (active),-99.2% (active),-35.6% (active),-60.2% (active)
O=C1/C(=C2/C=Nc3ccccc32)N(O)c2ccccc21,90.4%,66.9%,74.8%,57.7%,129%,68.7%,57.8%,55.4%,46.2%,48.4%,38.9%,62.1%,78.2%,50%,98.8%,48.1%,34.8%,87.7%,55.2%
N#C/C(=C\c1ccc(-c2ccccc2F)o1)c1nc(-c2ccco2)cs1,96.5%,67%,96.7%,68.8%,65.2%,90.4%,56.8%,66.9%,95%,91.9%,80.3%,94.2%,78.2%,19.6%,92.6%,59.9%,89.6%,98.5%,106%
COc1ccc(NC(=O)CSc2nnc(-c3cc(-c4ccccc4)nc4ccccc34)n2-c2ccccc2)cc1,102%,78.1%,88.9%,67%,117%,94.6%,80%,74.3%,86.9%,80.2%,90.1%,90.4%,99.2%,90.3%,102%,92.5%,103%,94.7%,91.8%
COC(=O)/C=C1\S/C(=N\NS(=O)(=O)c2ccc(C)cc2)N(c2ccccc2)C1=O,107%,100%,98.6%,90.8%,109%,104%,96.6%,80.6%,101%,93.9%,106%,99.8%,109%,91%,111%,103%,105%,98.9%,108%
COc1ccc(C2C(c3nn[nH]n3)=C(N)Oc3c2ccc2ccccc32)cc1 (stereo not drawn),61.5%,83.4%,64.9%,45.1%,43.8%,68.6%,34.3%,26.5%,75.3%,52.6%,66.5%,83.8%,104%,83.7%,79.5%,53.6%,64.7%,76.4%,28.3%
